Data from PubChem BioAssay AID488789 (Broad Institute, 2010).
Entries with a potency or affinity are not part of this list. Inconclusive results are not listed. Activity calls are given as the source filed them.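 The calls were made as follows: active = samples whose fitted half-maximal inhibition concentration is no more than ten times the top valid dose tested; inconclusive = flat response between -70 and -30, or invalid curve fit; inactive = flat within 30 of zero, potency above limit, or signal rising.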

target: Trypsin (Sus scrofa) (UniProt P00761); assay: porcine trypsin inhibitors, dose response, selectivity assay for Rce1 protease inhibitor project, biochemical, quenched peptide fluorescence, cherry-pick (AID 488789); conditions: quenched peptide cleavage fluorescence; series mostly up to 10 µM;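 also: more negative means stronger trypsin inhibition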
Sequence (P00761 whole entry, looked up): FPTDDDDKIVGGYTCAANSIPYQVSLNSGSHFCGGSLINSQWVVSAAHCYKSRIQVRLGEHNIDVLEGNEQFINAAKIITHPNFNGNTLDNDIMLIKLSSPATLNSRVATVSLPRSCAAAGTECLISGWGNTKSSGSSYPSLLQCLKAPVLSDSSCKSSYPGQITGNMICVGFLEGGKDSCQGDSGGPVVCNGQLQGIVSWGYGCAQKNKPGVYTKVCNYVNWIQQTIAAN

outcome, inactive:
CCCCNC(=S)NNC(=O)CCn1cc(C)cn1
O=C(CN1CCC(NC(=O)c2ccc(Br)cc2)CC1)NCc1cccs1
CC(=O)NN1C(=O)c2ccccc2NC1c1ccccc1 (stereo not drawn)
Cn1c(CN2CCOCC2)c(C#N)c2ccccc21
C/C(CC(=O)NCc1ccco1)=N\NC(=O)c1ccc([N+](=O)[O-])cc1Cl
Cc1cc(C)c2nc(N(CCCN(C)C)C(=O)c3ccc4c(c3)CCCC4)sc2c1
CCNC(=S)NNC(=O)CCn1cc(C)cn1
O=C(c1cnc2n(c1=O)CCS2)N1CCN(C(c2ccccc2)c2ccc(Cl)cc2)CC1 (stereo not drawn)
COc1cc2c(cc1OC)C(C)N(C(=O)CCNC(=O)c1ccccc1)CC2 (stereo not drawn)
CC(=O)Oc1ccc(C(=O)Nc2ccc(S(=O)(=O)NCC3CCCO3)cc2)cc1 (stereo not drawn)
CCSCCOC(=O)C1=C(C)NC(=O)NC1c1ccccc1 (stereo not drawn)
CCCC(=O)N1CCN(c2ccc(NC(=O)c3cc4ccccc4o3)cc2Cl)CC1
COc1cc(-c2nc3ccccn3c2/N=C/c2cccc(OC)c2O)ccc1O
O=S(=O)(CC(CN1CCOCC1)N1CCOCC1)c1ccccc1 (stereo not drawn)
Cc1cccc(OCCCN2C(=O)C(=O)c3cc(C)ccc32)c1
COc1ccccc1/C=C/C=N/NC(=O)CN1CCN(S(=O)(=O)c2ccc(C)cc2)CC1
OC1CCN(C(c2ccc3ncccc3c2)c2nnnn2C2CCCCC2)CC1 (stereo not drawn)
Cc1cc(C(=O)N[C@H](c2ccccc2)[C@@]2(C)C[C@@H]2[C@@H](C)C(=O)Nc2ccc3ccccc3c2)n(C)n1
Cc1cc(C)n(-c2nc3ccccc3c(=O)n2OCC(=O)N(C)C)n1
CN1CCN(C(=S)NC(=O)c2ccccc2Cl)CC1
CC(C)c1ccc(/C=C2\SC(=S)N(CCC(=O)NCCCn3ccnc3)C2=O)cc1
CC(C)c1ccc(NC(=O)COc2nncc3ccccc23)cc1
Cc1ccc2c(c1)sc[n+]2Cc1ccccc1
